Most compounds without a hit are left out; they make up all but 4% or so of the library.
HIF-2a block = HIF-2a reporter inhibitors, primary screen, luminescence, 786-0 RCC cells; 786-0 RCC cells HIF-2a reporter, luciferase luminescence, overnight; inhibition, % at 18.8 µM; 360,000 tested, 0.72% active; AID 624352, 2012;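 active means inhibition of the luminescence signal of 40% or more relative to plate controls, in a single-dose primary screen at 18.75 µM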
TROY signal inh = inhibitors of TROY-driven NF-kB signaling, primary screen, Q293 LMP1-TROYcd cells, NF-kB luciferase, uHTS | Q293 LMP1-TROYcd NF-kB luciferase reporter, 4 h | inhibition, % at 10 µM | 360,000 tested, 0.98% active | AID 1347056, 2019;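 active means compounds whose plate-normalised and pattern-corrected inhibition of the luciferase reporter signal at the single screening dose is 50% or more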
Peg3 promoter = Peg3 promoter-driven luciferase inhibitors, primary screen, cell-based, HeLa, luciferase luminescence; AID 588405, 2011; inhibition, % at 20 µM; 360,000 tested, 1.7% active; HeLa PEG-Prom luciferase reporter, overnight;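 active means inhibition of at least 50% at 20 µM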
TWEAK-Fn14 inh = inhibitors of TWEAK-Fn14 signaling, primary screen, luciferase reporter cells, uHTS; TWEAK-stimulated Fn14 reporter cells, luciferase luminescence, 8 h; inhibition, % at 10 µM; 360,000 tested, 2% active; in the data active means inhibition above about 50%
KKLEB tox = cytotoxicity in KKLEB CF airway cells, primary screen, cytotoxicity control for CF NF-kB inhibitor project, cell-based, uHTS, fluorescence assay plates; KKLEB CF airway cells viability, ATPlite luminescence, overnight; hits give low values; cells stimulated with P. aeruginosa culture filtrate; AID 602141, 2011; 360,000 tested, 0.36% active; activity change (cytotoxicity), % at 5 µM;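 active means corrected activity change at or below -50% at 5 µM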
CF NFkB block = inhibitors of PAF-induced NF-kB signaling, primary screen, cell-based, GFP fluorescence, uHTS. 360,000 tested, 0.86% active. KKLEB NF-kB-GFP reporter, GFP fluorescence overnight. inhibition, % at 5 µM;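 active means at least 50% inhibition at 5 µM, scaled per plate between neutral and stimulator controls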;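 further: PAF is a Pseudomonas aeruginosa culture filtrate used as stimulus; plate controls were PAF-stimulated DMSO wells for no effect and unstimulated DMSO wells for full effect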
The depositor's hits bear a star; . = no result given.

SMILES	HIF-2a block	TROY signal inh	Peg3 promoter	TWEAK-Fn14 inh	KKLEB tox	CF NFkB block
COc1ccc([N+](=O)[O-])cc1COc1ccc2c(-c3ccccc3)cc(=O)oc2c1	17	-3	16	-49	-52*	67*
Cc1cc(=O)oc2c3c(cc(OCC(=O)NC(C)C)c12)OC(C)(C)CC3	5	10	14	-23	-3	-1
COc1ccccc1C1/C(=C(\O)c2ccc3c(c2)OCCO3)C(=O)C(=O)N1CCCn1ccnc1 (configuration not stated)	-50	-41	-10	-22	-4	6
COc1ccc(C(NC(=O)C2CCN(CCOc3ccc(Cl)cc3Cl)CC2)c2ccccc2C)cn1 (configuration not stated)	-17	32	1	-18	-24	13
CO[C@@H]1CN(C)C(=O)c2cc(NC(=O)NC3CCCCC3)ccc2OC[C@@H](C)N(CC2CCOCC2)C[C@@H]1C	6	.	.	.	.	.
CCc1ccc(Nc2n[n+](-c3ccccc3)c(-c3ccc(OCc4ccccc4)cc3)s2)cc1	-13	36	7	83*	1	12
CCOC(=O)c1ccc(NC(=O)Cn2nc(C)c3ccccc3c2=O)cc1	9	-4	-9	-9	19	-4
CCOc1cc(C(=O)Nc2cccnc2)cc(OCC)c1OCC	19	52*	19	21	8	23
COc1ccccc1CC(NC(C)=O)C(=O)NC1CCN(C(=O)Nc2ccccc2F)CC1 (configuration not stated)	1	11	2	28	15	-8
Cc1ccc2nc(-c3cc(-c4ccccc4)no3)cn2c1	-32	41	11	79*	-6	-4
O=C(Nc1ccc(NC(=O)c2ccco2)nc1)c1ccco1	-36	12	-29	74*	9	-10
Cc1ccc(N=Cc2ccc[nH]2)c(O)c1	-182	76*	-185	42	4	-3
CCOc1cccc(C(=O)Nc2ccc3ccccc3c2)c1	-76	15	-136	52*	-22	0
c1coc(C2=NC(c3ccco3)C(c3ccco3)N2)c1 (configuration not stated)	-128	9	-68	64*	4	-12
c1ccc(CSc2ncnc3sccc23)cc1	-111	1	-63	5	-7	8
CC12CCC(C(=O)CC1=O)C2(C)C (configuration not stated)	-2	-13	-16	-2	-16	13
O=C(c1ccc(-c2ccc([N+](=O)[O-])cc2)o1)N1CCCCCCC1	8	-21	105*	12	-6	30
O=C(O)c1cccc(NC2=C(Cl)C(=O)c3ccccc3C2=O)c1	-81	9	-128	60*	-1	-12
CCOC(=O)CNC(=O)Cn1cnc2c(oc3ccccc32)c1=O	-46	-26	-17	1	-12	10
Cc1ccc(C)c(OCCn2cc(/C=C(\C#N)C(=O)NCc3ccco3)c3ccccc32)c1	-5	6	24	-41	-58*	57*
O=C(Nc1ncccc1O)c1ccc(Cl)c(S(=O)(=O)N2CCCC2)c1	10	2	-12	1	-2	7
O=C1CCC(C(=O)OCC(=O)c2ccccc2)N1 (configuration not stated)	9	10	-8	4	-6	7
COc1ccc(NC2CCCN(C(=O)COc3ccc(C(C)=O)cc3)C2)cc1 (configuration not stated)	1	9	11	-4	12	-12
Cc1cccc(N(C)S(=O)(=O)c2ccc3c(c2)C(C)(C)C(=O)N3C)c1	2	-13	-2	88*	4	8
COc1ccc([C@@H]2[C@@H]3C(=O)N(C(C)(C)C)C(=O)[C@@H]3[C@]3(Cc4ccccc4)C(=O)N(c4ccc(Br)cc4)C(=O)N23)cc1	-12	-40	11	-5	-83*	71*
SMILES	HIF-2a block	TROY signal inh	Peg3 promoter	TWEAK-Fn14 inh	KKLEB tox	CF NFkB block
CCOC(=O)N=Nc1c2ccccc2c2nc3no[nH]c3nc12	-38	66*	108*	90*	-65*	95*
CC1(C)CC(=O)C2=C(C1)NC1=C(C(=O)c3ccccc31)C2c1ccc(Cl)cc1 (configuration not stated)	21	93*	32	109*	10	15
CC(C(=O)NC1CCCc2ccccc21)N1CCN(Cc2ccc3c(c2)OCO3)CC1 (configuration not stated)	4	58*	-1	8	-4	3
Cc1cc2nc(-c3ccc(SCc4ccccc4C#N)nc3)[nH]c2cc1C	-161	64*	-93	58*	-11	4
CCOC(=O)N=Nc1c(O)n(CC(=O)OC)c2ccccc12	7	1	5	22	4	1
Cc1ccc(C(=O)CSc2nnc3ccccn23)c(C)c1	-88	21	-108	64*	15	5
Cc1ccc(O)c(C(=O)c2cnc3c(c2)COc2ccccc2-3)c1	16	6	-17	63*	-5	46
Cc1ccccc1C(c1ncccc1C)N(C)C(=O)C1CCN(CCOc2ccc(Cl)cc2Cl)CC1 (configuration not stated)	7	21	100*	-45	-11	13
O=C(Nc1ccc([N+](=O)[O-])cc1)c1cccc(S(=O)(=O)Nc2cccnc2)c1	-2	2	6	2	0	-9
CN(C(=O)COC(=O)c1ccccc1C(=O)c1ccccc1)c1ccccc1	18	-4	9	-1	11	-10
Cc1cc(C)n(-c2nc(SCC(=O)O)c3c4c(sc3n2)COC(C)(C)C4)n1	9	-1	21	-5	2	-4
O=c1/c(=C/c2ccc(O)c([N+](=O)[O-])c2)sc2nc3ccccc3n12	-120	-9	-124	43	10	11
COc1ccccc1NC(=S)NCCc1c[nH]c2ccccc12	-13	-1	11	4	6	-2
COc1cccc(NC(=O)CN2C(=O)CSc3nc(C)cc(C)c32)c1	-6	-4	-3	5	7	-3

Bioassay records: PubChem BioAssay, Sanford-Burnham Center for Chemical Genomics
